Screens: PubChem, several laboratories
PP1 inh – blocks human PP1-alpha phosphatase, a PP5 counter-screen; P62136; purified PP1alpha, OMFP fluorescence; inhibition, % at 6.7 µM; hit rate 0.9% among 320,000; AID 2235;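 active = inhibition above the mean inhibition of all tested compounds plus 3 SD, computed separately for each screening campaign, cut at about 15% in these data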
CSC inhib – blocks cancer stem cells | AID 2717 | hit rate 1.1% among 300,000 | cancer stem cell-like cells viability, luminescence | inhibition, % at 7.5 µM; in the data active = inhibition above about 75%; tested in HMLE shEcad cells
Calb FLC – affects C. albicans growth with fluconazole; C. albicans CaCi-2 (fluconazole-resistant clinical isolate) + fluconazole, Alamar Blue growth, 48 h; growth inhibition, % (concentration not given with the values); hit rate 0.57% among 300,000; AID 1979;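 active = growth inhibition above about 58% in most replicates, limit read from the data, passing the limit was not always enough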;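 also: all wells also contain fluconazole at 8 µg/ml as a sub-toxic cotreatment; 0% = median of DMSO wells and 100% = median of geldanamycin control wells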
PP5 primary – blocks human protein phosphatase 5 activity | P53041 | purified PP5c, OMFP substrate fluorescence | inhibition, % at 6.7 µM | hit rate 0.18% among 320,000 | AID 1987;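 active = inhibition above the campaign's mean inhibition across all tested compounds plus 3 SD, cut at about 9.5% in these data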;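 also: 0% = DMSO only and 100% = 100 µM cantharidin control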
Mdm2-MdmX inh – human Mdm2/MdmX binding inhibition | O15151+Q00987 | SaOS-2 split-luciferase Mdm2/MdmX complementation, luminescence | inhibition, % at 8 µM | hit rate 3% among 330,000 | AID 485346;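 active = inhibition of at least 50% at 8 µM in the primary screen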
Target sequence (O15151 whole entry, looked up): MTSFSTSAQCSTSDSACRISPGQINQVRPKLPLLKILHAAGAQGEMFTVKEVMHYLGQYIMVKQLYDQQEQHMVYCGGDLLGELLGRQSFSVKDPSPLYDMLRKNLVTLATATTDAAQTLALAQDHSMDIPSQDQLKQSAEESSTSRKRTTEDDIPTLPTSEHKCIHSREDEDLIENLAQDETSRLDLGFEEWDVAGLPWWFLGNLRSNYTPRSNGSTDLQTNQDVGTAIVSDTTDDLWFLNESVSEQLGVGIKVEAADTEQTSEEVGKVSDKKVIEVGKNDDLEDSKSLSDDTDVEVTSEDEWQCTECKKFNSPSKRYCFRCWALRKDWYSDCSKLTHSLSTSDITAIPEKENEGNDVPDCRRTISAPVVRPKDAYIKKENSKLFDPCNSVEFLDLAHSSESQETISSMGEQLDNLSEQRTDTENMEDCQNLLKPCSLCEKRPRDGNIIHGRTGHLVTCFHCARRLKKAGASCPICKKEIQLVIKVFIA
Target sequence (Q00987 whole entry, looked up): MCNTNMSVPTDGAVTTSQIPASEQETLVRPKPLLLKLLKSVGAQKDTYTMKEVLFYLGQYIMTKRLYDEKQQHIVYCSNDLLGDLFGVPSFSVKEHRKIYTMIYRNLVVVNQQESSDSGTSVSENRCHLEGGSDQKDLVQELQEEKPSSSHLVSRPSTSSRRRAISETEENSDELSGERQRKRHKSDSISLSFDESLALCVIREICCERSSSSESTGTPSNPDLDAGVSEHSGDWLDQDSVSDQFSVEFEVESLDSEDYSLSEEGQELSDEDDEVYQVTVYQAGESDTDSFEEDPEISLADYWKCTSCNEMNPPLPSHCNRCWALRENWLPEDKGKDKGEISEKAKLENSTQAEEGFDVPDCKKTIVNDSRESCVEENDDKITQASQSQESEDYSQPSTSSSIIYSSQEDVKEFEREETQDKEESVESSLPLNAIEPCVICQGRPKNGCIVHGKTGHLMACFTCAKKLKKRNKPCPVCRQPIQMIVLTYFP
Beta apoptosis – beta cell apoptosis inhibition | INS-1E cytokine-induced death, ATP luminescence, 48 h; percent of positive-control rescue, neutral wells zero | protection from apoptosis, % (test concentration not listed) | hit rate 0.8% among 300,000;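 active = Every replicate reaches about 75%, or at least half do and their mean reaches it too, limit read from the data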;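 also: 0% = cytokine-treated negative control wells and 100% = positive control rescue; higher means more ATP so stronger rescue from cytokine killing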
Starred values were filed as active, the others as inactive; ? = inconclusive; · = no result given. Only some compounds are listed: those with a hit (about 4.9% of all), similar ones and a draw of the others.

SMILES | PP1 inh | CSC inhib | Calb FLC | PP5 primary | Mdm2-MdmX inh | Beta apoptosis
Nc1c(Cl)ncnc1N/N=C/c1ccc2ccccc2n1 | 11 | 102* | · | 3 | · | 113*
Fc1ccc(N/N=C/c2ccncc2)c(F)c1 | -3 | 90* | ? | -2 | -42 | 3
COc1ccc(NC2=Nc3ccccc3N3C2=Nc2c(c(C)nn2-c2ccc(C)cc2)C3c2cccnc2)cc1 (configuration not stated) | -1 | 8 | 119* | -1 | 7 | 9
CC(=O)c1ccc(N2CCC(c3cc(-c4ccc(Cl)cc4)n[nH]3)CC2)c([N+](=O)[O-])c1 | -3 | 101* | -6 | 7 | 26 | 40
CCC(Oc1ccccc1)C(=O)NCc1ccc(S(N)(=O)=O)cc1 (configuration not stated) | 0 | -16 | -19 | 1 | -12 | -4
c1ccc(-c2nnc(-c3ccncc3)nc2-c2ccccc2)cc1 | -1 | · | 57 | 0 | 13 | -18
O/N=C/c1ccnc(SCc2ccccc2)n1 | 0 | 16 | 5 | 2 | 4 | ·
Cc1cc(C)nc(SCC(=O)Nc2ccnc3ccccc23)n1 | -7 | 11 | 10 | 1 | 38 | 102*
Cc1ccccc1N=C(NOCc1ccc(Cl)cc1Cl)c1nonc1N | 4 | 98* | -21 | 4 | 49 | 5
Cc1nc2c(-c3ccc(F)cc3)c(C)nn2c(C)c1CCC(=O)Nc1ccccc1 | 2 | -2 | -1 | 5 | 24 | 8
C/C(=N\NC(=O)C(=O)Nc1cccc(Cl)c1)c1ccncc1 | 0 | 36 | -1 | 1 | -6 | 81*
CC(C)OCCCNc1ncnc2c1[nH]c1ccccc12 | 1 | · | 6 | 4 | 1 | 125*
O=C(NNc1ccccc1)C(=O)N1CCCCC1 | 3 | 111* | 13 | 1 | 16 | ·
COc1ccc(N(C(=O)Cc2cccs2)C(C(=O)NC2CCCCC2)c2cccn2C)cc1OC (configuration not stated) | -5 | -22 | -7 | -2 | 18 | 1
Cc1ccc(N(CN2CCCC2=O)C(=O)c2ccccc2)cc1 | -1 | -22 | ? | -1 | 11 | -2
CC(C)(C)c1cc(C(=O)NNc2cccc(Cl)c2)n(Cc2ccccc2)n1 | 2 | 128* | -6 | 3 | 17 | 23
CCCC(=O)Nc1nc2n(n1)C(c1ccccc1)CC(=O)N2 (configuration not stated) | -3 | -5 | 3 | 0 | -2 | -3
CCOC(=O)C1CCCN(S(=O)(=O)c2ccc(Cl)nc2)C1 (configuration not stated) | -3 | -9 | 1 | 0 | 2 | -2
Cn1nnnc1SCC(=O)Nc1nc2c(F)c(F)c(F)cc2s1 | · | -3 | · | · | 24 | 8
Cc1ccc(C(=O)NCCN2C3=NC[C@H](C(C)C)N3C[C@H]2Cc2ccc(O)cc2)cc1Br | -1 | 14 | -25 | 0 | 41 | 7
CCN1CCN(Cc2ccc(NC(=O)c3ccc(C)c(NC(=O)C[C@@H]4NC(=O)[C@H](Cc5ccccc5)NC4=O)c3)cc2C(F)(F)F)CC1 | 0 | -23 | -9 | 3 | 10 | -10
Cc1cc(NC(=O)COC(=O)[C@@H](NS(=O)(=O)c2ccc(Br)cc2)C(C)C)no1 | -3 | -7 | 111* | 0 | -2 | -3
CCOC(=O)c1cnc(-n2nc(C)cc2C)nc1Nc1ccc(C)cc1 | · | · | 6 | · | · | ·
Cc1ccc(NNC(=O)c2c(C)noc2C)cc1Cl | 4 | 98* | -3 | 2 | 14 | 3
COc1cccc(-c2ccc(C#N)c(OC(=O)c3ccc(Cl)cc3)n2)c1 | 4 | -4 | 1 | 1 | -1 | -2
SMILES | PP1 inh | CSC inhib | Calb FLC | PP5 primary | Mdm2-MdmX inh | Beta apoptosis
CC(=O)c1cccc(NS(=O)(=O)c2ccc(N/C=C\C(=O)c3ccc(F)cc3)cc2)c1 | 4 | 20 | -35 | 6 | 7 | 98*
COc1ccc(/C=C(\C#N)C(=O)N2CCOCC2)cc1Br | -3 | -8 | 45 | 1 | 19 | -7
CCCc1ccc(Oc2c(-c3ccc(O)c(C)c3O)n[nH]c2C)cc1 | -3 | 100* | -21 | 5 | 13 | 5
CC1(C)CC[C@]2(CO)[C@@H](O)C[C@]3(C)C(=CCC4[C@@]5(C)CC[C@H](O)C(C)(C)C5CC[C@]43C)[C@@H]2C1 (some centres not stated) | 13 | 102* | -1 | 4 | -31 | 11
Cc1ccc(S(=O)(=O)N(C)C)cc1NC(=S)NNC(=O)C(N)=O | 0 | -11 | -20 | 1 | -35 | ·
CCOc1cc(C(=O)Nc2ccc3c(c2)OCO3)ccc1OC(F)F | -1 | 3 | -17 | 3 | 0 | 1
COC(=O)c1ccccc1NC(=O)c1ccc(COc2ccccc2)o1 | 2 | 19 | · | 0 | -16 | -3
Cc1nc(Nc2ccc(Cl)cc2Cl)sc1C(=O)Nc1ccccc1 | -1 | 83* | 25 | 4 | 33 | 11
CCN1c2ccccc2-c2nc3ccccc3n2C1c1cccs1 (configuration not stated) | 4 | 8 | -6 | 7 | 13 | 4
O=C(CNC(=O)c1ccc(Cl)cc1Cl)OCN1C(=O)c2ccccc2C1=O | -1 | -9 | · | -1 | 6 | -8
CN(C)S(=O)(=O)c1cccc(-c2nn(-c3ccccc3)cc2/C=C2\SC(=S)NC2=O)c1 | 17* | 94* | · | 4 | · | 38
CC(C)N(C(=O)Cn1cc(S(=O)(=O)CC(=O)NCc2ccc(F)cc2)c2ccccc21)C(C)C | 4 | 3 | -5 | 2 | 10 | ·
Oc1ccccc1N=Nc1ccccc1O | · | · | 94* | · | · | ·
COC(=O)C(CC(C)C)NC(=O)C(Cc1ccccc1)NC(=O)C1CCCN1C(=O)OC(C)(C)C (configuration not stated) | -1 | -8 | 33 | 0 | -23 | 0
CCC1C(=O)N=C(SCC(=O)Nc2cccc3ccccc23)NC1=O (configuration not stated) | -6 | -17 | -1 | 0 | -7 | ·
COc1ccc(/C=N/N(c2ccccc2)c2ccccc2)cc1O | · | 81* | 7 | · | 1 | 7
O=C(O)c1ccc2c(=O)n(Cc3ccccc3)c(SCc3ccc([N+](=O)[O-])cc3)nc2c1 | 18* | 17 | 41 | 3 | -18 | 6
CCn1c2ccccc2c2cc(NC(=O)CN(C)CC(=O)Nc3ccc(N4CCOCC4)cc3)ccc21 | 0 | 80* | 6 | 3 | -23 | 2
Cn1cccc1C(=O)OCC(=O)N1c2ccccc2NC(=O)C1(C)C | -1 | 2 | 5 | -3 | -1 | -5
Cc1ccc(C(=O)N2CCN(c3ccc(NC(=S)NC(=O)c4cccs4)cc3)CC2)cc1 | 3 | -1 | ? | 3 | 41 | ·
O=C(N/N=C/c1cc([N+](=O)[O-])ccc1O)C1C2CCCCC21 (configuration not stated) | 4 | 9 | 101* | 2 | 4 | 6
